Assay results as given in PubChem BioAssay AID743156 (Broad Institute, 2013).
The other results are listed elsewhere or left out. Active and inactive are the calls of the source.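 The calls were made as follows: active = mean inhibition across replicates of at least 20% with every single replicate also at 20% or more; inconclusive = mean inhibition at least 20% but some replicate falls below 20%; inactive = mean inhibition under 20% and not all replicates reach it.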

The compounds below were run on PglD UDP-4-amino-sugar N-acetyltransferase (Campylobacter jejuni) (assay: PglD acetyltransferase inhibitors, confirmation, biochemical, DTNB absorbance, single point, cherry-picked samples (AID 743156;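 also: initial rate of CoA release by acetyl transfer from AcCoA to the UDP-4-amino sugar; 0% = median of neutral control wells and 100% = median of positive control wells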)). Conditions: Purified C. jejuni PglD, DTNB absorbance 412 nm; at 20 µM; active compounds read high.
In the case of O=S1(=O)CC(NCc2ccccc2)C(Nc2ccc(Cl)cc2)C1 (configuration not stated), the inhibition is reported as -7.57% (inactive).
In the case of CCOc1ccc(OCc2ccc(C(=O)N(C)c3ccccc3)o2)cc1, the inhibition is reported as 1.37% (inactive).
For Cc1ccc(NC(=O)CNCc2ccccn2)cc1S(=O)(=O)N(C)C, the inhibition was -5.07% (inactive).
In the case of CC(C)CCNC(=O)c1ccc2c(Cl)c3c(nc2c1)CCC3, the inhibition is reported as 2.89% (inactive).
In the case of CCCOc1ccc(F)cc1-c1cc(C(=O)Nc2ccc(F)cc2)[nH]n1, the inhibition is reported as 3.61% (inactive).
CC(NC(=O)c1ccc(Cl)cc1)C(=O)N1CCCCC1 (configuration not stated) was tested, and the inhibition was 0.85% (inactive).
In the case of O=C(Nc1ccc(Sc2ccc(Br)cc2)cc1)c1ccco1, the inhibition is reported as 11.2% (inactive).
For C=CC1=C(C(=O)O)N2C(=O)[C@@H](NC(=O)/C(=N/OCC(=O)O)c3csc(N)n3)[C@H]2SC1, the inhibition was 37.4% (active).
For Cc1ccc(C2=C/C(=C\c3cccnc3)C(=O)O2)cc1, the inhibition was 7.97% (inactive).
With CCCCC(=O)Nc1ccc(C(=O)NCCCn2ccnc2)cc1 the inhibition was -0.586% (inactive).
For CC(=O)Nc1ccc(OC(=O)COc2ccc(Br)cc2)cc1, the inhibition was 1.84% (inactive).
For O=C(NCc1ccncc1)C1CCN(C(=O)c2cccc(Cl)c2)CC1, the inhibition was 2.21% (inactive).
In the case of C=CCOC(=O)C1=C(C)NC(SCC(=O)OCC)=C(C#N)C1c1ccc(C)cc1 (configuration not stated), the inhibition is reported as 0.793% (inactive).
CSc1ccc(S(=O)(=O)NCc2ccc(Cl)cc2)cc1 was tested, and the inhibition was 3.66% (inactive).
With Cc1ccc(S(=O)(=O)N2CCC(C(=O)NCC3CCCO3)CC2)cc1 (configuration not stated) the inhibition was -10.7% (inactive).
COc1ccc(NC(=O)C2=NNC(=O)CC2)cc1S(=O)(=O)N1CCCCC1 was tested, and the inhibition was -3.63% (inactive).
With CC(C)(C)c1ccc(CN2C(=O)c3ccccc3S2(=O)=O)cc1 the inhibition was 2.98% (inactive).
